Experimental data reported in PubChem BioAssay AID1159580 (chemical genetic matrix, 2015).
Out of some 5,500 compounds screened, about 2,000 (36%) were called active. Another 18% or so got no clear call; they are omitted. No stated cut-off is given here; in the data, active means normalized growth mostly below about 0.91 (no sharp cut-off); inconclusive means no clear call, values can overlap the other calls; inactive means mostly above about 0.92. Some of the results follow.

Experiment: chemical genetic growth profiling, strain panel (AID 1159580);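 further: tested at 20 µM; growth read once vehicle control cultures reached saturation at 30 °C; 1 = growth at the plate median or of vehicle wells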
Conditions: S. cerevisiae deletion strains, growth OD
[1] = locus YDL101C, strain DUN1, stronger effect = lower value
[2] = locus YHR030C, strain SLT2, stronger effect = lower value
[3] = locus YHR079C, strain IRE1, stronger effect = lower value
[4] = locus YJL095W, strain BCK1, stronger effect = lower value
[5] = locus YJR066W, strain TOR1, stronger effect = lower value
[6] = locus YLR113W, strain HOG1, stronger effect = lower value
[7] = locus YNL183C, strain NPR1, stronger effect = lower value
[8] = locus YOR231W, strain MKK1, stronger effect = lower value
[9] = locus YPL256C, strain CLN2, stronger effect = lower value
[10] = locus YAL013W, strain DEP1, stronger effect = lower value
[11] = locus YBR229C, strain ROT2, stronger effect = lower value
[12] = locus YCL061C, strain MRC1, stronger effect = lower value
[13] = locus YDR150W, strain NUM1, stronger effect = lower value
[14] = locus YEL061C, strain CIN8, stronger effect = lower value
[15] = locus YGR078C, strain PAC10, stronger effect = lower value
[16] = locus YHR087W, strain rtc3, stronger effect = lower value
[17] = locus YJR043C, strain POL32, stronger effect = lower value
[18] = locus YJR075W, strain HOC1, stronger effect = lower value
[19] = locus YLR039C, strain RIC1, stronger effect = lower value
[20] = locus YLR058C, strain SHM2 (second series), stronger effect = lower value
[21] = locus YLR085C, strain ARP6, stronger effect = lower value
[22] = locus YLR262C, strain YPT6, stronger effect = lower value
[23] = locus YML094W, strain GIM5, stronger effect = lower value
[24] = locus YMR219W, strain ESC1, stronger effect = lower value
[25] = locus YMR263W, strain SAP30, stronger effect = lower value
[26] = locus YNL153C, strain GIM3, stronger effect = lower value
[27] = locus YNL298W, strain CLA4 (second series), stronger effect = lower value
[28] = locus YNL322C, strain KRE1, stronger effect = lower value
[29] = locus YNR030W, strain Alg12, stronger effect = lower value
[30] = locus YOL006C, strain TOP1, stronger effect = lower value
[31] = locus YPL055C, strain LGE1, stronger effect = lower value
[32] = locus YPL241C, strain CIN2, stronger effect = lower value
[33] = locus YPR135W, strain CTF4, stronger effect = lower value

Measured: normalized growth

O=C(CSc1nnnn1-c1ccccc1)c1ccccc1
inactive: locus YAR019C, strain CDC15, stronger effect = lower value 0.96 | locus YBL105C, strain PKC1, stronger effect = lower value 0.958 | locus YBR135W, strain CKS1, stronger effect = lower value 0.958 | locus YBR136W, strain MEC1, stronger effect = lower value 0.955 | locus YBR160W, strain CDC28, stronger effect = lower value 0.957 | locus YDL017W, strain CDC7, stronger effect = lower value 0.962 | locus YDL028C, strain MPS1, stronger effect = lower value 0.949 | [1] 0.983 | locus YDL108W, strain KIN28, stronger effect = lower value 0.947 | locus YDL132W, strain cdc53, stronger effect = lower value 0.954 | locus YDL214C, strain PRR2, stronger effect = lower value 0.734 | locus YDR052C, strain DBF4, stronger effect = lower value 0.966 | locus YDR054C, strain cdc34, stronger effect = lower value 0.908 | locus YDR226W, strain ADK1, stronger effect = lower value 0.959 | locus YER123W, strain YCK3, stronger effect = lower value 0.677 | locus YER133W, strain GLC7, stronger effect = lower value 0.775 | locus YFL009W, strain cdc4, stronger effect = lower value 0.949 | locus YFL029C, strain CAK1, stronger effect = lower value 0.949 | locus YFR003C, strain YPI1, stronger effect = lower value 0.96 | locus YFR028C, strain CDC14, stronger effect = lower value 0.959 | locus YHR082C, strain KSP1, stronger effect = lower value 0.698 | locus YHR205W, strain SCH9, stronger effect = lower value 0.661 | locus YIL147C, strain SLN1, stronger effect = lower value 0.948 | locus YJL128C, strain PBS2, stronger effect = lower value 0.948 | locus YJR016C, strain ILV3, stronger effect = lower value 0.965 | [5] 0.486 | locus YKL193C, strain SDS22, stronger effect = lower value 0.952 | locus YLR403W, strain SFP1, stronger effect = lower value 0.663 | locus YMR001C, strain CDC5, stronger effect = lower value 0.95 | locus YMR277W, strain FCP1, stronger effect = lower value 0.946 | locus YNL006W, strain LST8, stronger effect = lower value 0.951 | locus YNL161W, strain CBK1, stronger effect = lower value 0.965 | locus YNL207W, strain RIO2, stronger effect = lower value 0.93 | locus YNL222W, strain SSU72, stronger effect = lower value 0.968 | locus YOL078W, strain AVO1, stronger effect = lower value 0.941 | locus YOR061W, strain CKA2, stronger effect = lower value 0.708 | locus YOR329C, strain SCD5, stronger effect = lower value 0.959 | locus YPL209C, strain IPL1, stronger effect = lower value 0.964 | locus YPR025C, strain CCL1, stronger effect = lower value 0.961 | locus YPR106W, strain ISR1, stronger effect = lower value 0.972 | locus YPR111W, strain DBF20, stronger effect = lower value 0.964 | strain NNK1, stronger effect = lower value 0.973 | strain TSCII, stronger effect = lower value 0.948
active: locus YDR477W, strain SNF1, stronger effect = lower value 0.663 | locus YFR019W, strain FAB1, stronger effect = lower value 0.752 | locus YGR040W, strain KSS1, stronger effect = lower value 0.655 | locus YGR052W, strain FMP48, stronger effect = lower value 0.587 | locus YGR092W, strain DBF2, stronger effect = lower value 0.431 | [2] 0.397 | [3] 0.437 | [4] 0.415 | locus YJL157C, strain FAR1, stronger effect = lower value 0.664 | locus YJR066W, strain TOR1 (second series), stronger effect = lower value 0.182 | locus YKL048C, strain ELM1, stronger effect = lower value 0.799 | locus YKL067W, strain YNK1, stronger effect = lower value 0.662 | locus YKL101W, strain HSL1, stronger effect = lower value 0.641 | locus YKL203C, strain TOR2, stronger effect = lower value 0.573 | [6] 0.618 | locus YLR133W, strain CKI1, stronger effect = lower value 0.6 | locus YML070W, strain DAK1, stronger effect = lower value 0.608 | locus YMR205C, strain PFK2 (second series), stronger effect = lower value 0.696 | locus YNL020C, strain ARK1, stronger effect = lower value 0.61 | [7] 0.505 | locus YNL307C, strain MCK1 (second series), stronger effect = lower value 0.259 | locus YOL136C, strain PFK27, stronger effect = lower value 0.529 | locus YOR119C, strain RIO1, stronger effect = lower value 0.61 | [8] 0.448 | locus YPL031C, strain PHO85, stronger effect = lower value 0.571 | locus YPL153C, strain RAD53, stronger effect = lower value 0.538 | locus YPL204W, strain HRR25, stronger effect = lower value 0.524 | [9] 0.758

O=C(CSc1nnnn1-c1ccccc1)NC1Cc2ccccc2C1
inactive: [10] 1.02 | [11] 0.998 | [12] 1.02 | [1] 1 | locus YDL134C, strain PPH21, stronger effect = lower value 1 | [13] 0.988 | [14] 0.988 | [15] 1.02 | [2] 1.02 | [16] 0.99 | [17] 1.04 | [18] 1.01 | [19] 1.07 | [20] 0.996 | [21] 0.991 | [22] 1.07 | [23] 0.999 | [24] 0.996 | [25] 1 | locus YMR307W, strain GAS1, stronger effect = lower value 1.06 | locus YNL128W, strain TEP1, stronger effect = lower value 1 | [26] 1.03 | [27] 1.01 | [28] 0.999 | [29] 0.995 | [30] 0.944 | [31] 0.879 | [32] 0.985 | [33] 1.01

CSc1nnnn1-c1c(C)cccc1C
inactive: [10] 0.998 | [11] 0.973 | [12] 0.996 | [1] 1.02 | [13] 1.02 | [14] 0.972 | [15] 0.982 | locus YGR229C, strain SMI1, stronger effect = lower value 0.966 | [2] 0.96 | [16] 0.988 | locus YJL187C, strain SWE1, stronger effect = lower value 0.979 | [17] 0.982 | [18] 0.998 | locus YKL190W, strain CNB1, stronger effect = lower value 0.962 | [19] 0.969 | [20] 0.972 | [21] 0.999 | [22] 0.936 | [23] 1.08 | [24] 0.983 | [25] 1 | [26] 0.998 | [27] 0.984 | [28] 0.984 | [29] 1 | [30] 0.944 | [31] 1.01 | [32] 0.936 | [33] 1.01

Cc1[nH]c(C)c(Cl)c(=O)c1Cl
inactive: locus YAL021C, strain ccr4, stronger effect = lower value 1.01 | locus YAL026C, strain drs2, stronger effect = lower value 1.01 | locus YAL030W, strain snc1, stronger effect = lower value 0.998 | locus YBL061C, strain skt5, stronger effect = lower value 1 | locus YBR009C, strain hhf1, stronger effect = lower value 1.03 | locus YBR023C, strain chs3, stronger effect = lower value 1 | locus YBR171W, strain sec66, stronger effect = lower value 1 | locus YBR231C, strain swc5, stronger effect = lower value 0.996 | locus YBR279W, strain paf1, stronger effect = lower value 0.999 | locus YCL011C, strain gbp2, stronger effect = lower value 1.01 | locus YCL016C, strain dcc1, stronger effect = lower value 0.997 | [12] 0.998 | locus YCL069W, strain vba3, stronger effect = lower value 0.997 | locus YCR088W, strain abp1, stronger effect = lower value 1 | locus YDL005C, strain med2, stronger effect = lower value 1.01 | locus YDL040C, strain nat1, stronger effect = lower value 1 | locus YDR001C, strain nth1, stronger effect = lower value 0.994 | locus YDR069C, strain doa4, stronger effect = lower value 1.02 | locus YDR137W, strain rgp1, stronger effect = lower value 1.01 | locus YDR159W, strain sac3, stronger effect = lower value 0.981 | locus YDR195W, strain ref2 0.962 | locus YDR297W, strain sur2, stronger effect = lower value 1.01 | locus YDR334W, strain swr1, stronger effect = lower value 1 | locus YDR335W, strain msn5, stronger effect = lower value 1 | locus YDR392W, strain spt3, stronger effect = lower value 1.03 | locus YEL003W, strain gim4, stronger effect = lower value 1.01 | locus YEL037C, strain rad23, stronger effect = lower value 0.999 | locus YEL061C, strain CIN8 (second series), stronger effect = lower value 1.01 | locus YER015W, strain faa2, stronger effect = lower value 0.999 | locus YER016W, strain bim1, stronger effect = lower value 0.995 | locus YER111C, strain swi4, stronger effect = lower value 0.999 | locus YER155C, strain BEM2 (second series), stronger effect = lower value 1.01 | locus YFR010W, strain ubp6, stronger effect = lower value 1.01 | locus YGL167C, strain pmr1, stronger effect = lower value 0.999 | locus YGL173C, strain kem1, stronger effect = lower value 1 | locus YGL227W, strain vid30, stronger effect = lower value 0.996 | locus YGL240W, strain doc1, stronger effect = lower value 0.998 | locus YGL253W, strain hxk2, stronger effect = lower value 1.01 | locus YHR013C, strain ard1, stronger effect = lower value 0.979 | locus YHR027C, strain rpn1, stronger effect = lower value 0.992 | [2] 1.04 | [3] 1.03 | locus YHR142W, strain chs7, stronger effect = lower value 1.01 | locus YJL092W, strain hpr5, stronger effect = lower value 0.996 | locus YJL095W, strain BCK1 (second series), stronger effect = lower value 0.998 | [4] 0.983 | locus YJL115W, strain asf1, stronger effect = lower value 1.01 | locus YJL129C, strain trk1, stronger effect = lower value 0.992 | locus YJL154C, strain vps35, stronger effect = lower value 0.999 | locus YJL164C, strain tpk1, stronger effect = lower value 1.01 | locus YJL166W, strain qcr8, stronger effect = lower value 1.01 | [5] 0.986 | locus YKL160W, strain elf1, stronger effect = lower value 1 | locus YKR026C, strain gcn3, stronger effect = lower value 1 | locus YKR091W, strain srl3, stronger effect = lower value 1 | locus YLL001W, strain dnm1, stronger effect = lower value 1 | locus YLL026W, stronger effect = lower value 1 | locus YLL041C, strain sdh2, stronger effect = lower value 1 | locus YLR027C, strain aat2, stronger effect = lower value 1.01 | [6] 0.98 | locus YLR221C, strain rsa3, stronger effect = lower value 0.997 | locus YLR258W, strain gsy2, stronger effect = lower value 0.995 | locus YLR262C, strain YPT6 (second series), stronger effect = lower value 1.03 | locus YLR320W, strain mms22, stronger effect = lower value 1 | locus YLR342W, strain FKS1, stronger effect = lower value 1 | locus YLR357W, strain rsc2, stronger effect = lower value 1 | locus YLR370C, strain arc18, stronger effect = lower value 0.998 | locus YLR384C, strain iki3, stronger effect = lower value 0.995 | locus YML120C, strain ndi1, stronger effect = lower value 1.01 | locus YMR058W, strain fet3, stronger effect = lower value 1.01 | locus YMR125W, strain sto1, stronger effect = lower value 0.994 | locus YMR129W, stronger effect = lower value 0.993 | locus YMR205C, strain PFK2, stronger effect = lower value 0.988 | locus YMR231W, strain pep5, stronger effect = lower value 0.991 | locus YNL071W, strain lat1, stronger effect = lower value 1 | [7] 0.972 | locus YNL209W, strain ssb2, stronger effect = lower value 1.01 | locus YNL248C, strain rpa49, stronger effect = lower value 1.01 | locus YNL322C, strain KRE1 (second series), stronger effect = lower value 0.999 | locus YNR049C, strain mso1, stronger effect = lower value 1 | locus YOR001W, strain rrp6, stronger effect = lower value 1.01 | locus YOR070C, strain gyp1, stronger effect = lower value 1.01 | locus YOR080W, strain dia2, stronger effect = lower value 0.991 | locus YOR083W, strain WHI5, stronger effect = lower value 1.01 | locus YOR106W, strain vam3, stronger effect = lower value 1.02 | [8] 0.999 | locus YOR265W, strain rbl2, stronger effect = lower value 1.01 | locus YOR270C, strain vph1, stronger effect = lower value 1 | locus YOR290C, strain snf2, stronger effect = lower value 0.999 | locus YPL051W, strain arl3, stronger effect = lower value 1.01 | locus YPL078C, strain atp4, stronger effect = lower value 1 | locus YPL106C, strain sse1, stronger effect = lower value 1 | locus YPL240C, strain hsp82, stronger effect = lower value 0.991 | [9] 1.02
